Measurements published in PubChem BioAssay (Tox21).
Records with an inconclusive call do not appear. Calls of active or inactive are those of the source. The call rests on the fitted dose curve; in most records, active means well fitted cell-killing curve with a large enough effect in the repeat runs; inconclusive means weak or mixed curves, or effect the other way; inactive means no such curve, though single readings can be large or run the other way.

experiment: qHTS assay for small molecule activators of the heat shock response signaling pathway - cell viability counter screen (AID 743209); settings: HSE-bla HeLa viability, CellTiter-Glo luminescence, 5 h; series mostly up to 62.6 µM; activity change, negative = cytotoxicity: at the top concentration; further: nearly all actives have a fitted effect of over 50% in size
Source text: U.S. Tox21 Program National Center for Advancing Translational Sciences [NCATS] NIH Chemical Genomics Center [NCGC] U.S. Environmental Protection Agency [EPA] National Institutes of Environmental Health Sciences [NIEHS] National Toxicology Program [NTP] U.S. Food and Drug Administration [FDA] Tox21 Assay Overview: Various chemicals, environmental and physiological stress conditions may lead to the activation of heat shock response/ unfolded protein response (HSR/UPR). There are three heat shock transcription factors (HSFs) (HSF-1, -2, and -4) mediating transcriptional regulation of the human HSR. To identify the compounds that activate HSR signaling, HSE-bla HeLa cell line (Invitrogen, Carlsbad, CA, USA) containing a beta-lactamase reporter gene under the control of the heat shock response elements was used to screen Tox21 10K compound library. The cytotoxicity of the Tox21 compound library against the HSE-bla HeLa cell line was tested in parallel by measuring the cell viability using CellTiter-Glo assay (Promega, Madison, WI) in the same wells.
Tox21 Assay Protocol Summary: The CellSensor HSE-bla HeLa cells (Invitrogen, Carlsbad, CA, USA) were dispensed at 1500 cells/6uL/well into 1536-well black wall/clear bottom plates using a Multidrop combi (Thermo Fisher Scientific, Waltham, MA) dispenser. After the assay plates were incubated at 37 C and 5% CO2 overnight, 23 nL of compounds dissolved in DMSO, positive controls or DMSO only was transferred to the assay plate by a Pintool station (Kalypsys, San Diego, CA). The plates were incubated at 37 C for 5 h. After 1 uL of LiveBLAzerTM B/G FRET substrate was added using a Flying Reagent Dispenser (FRD, Beckman Coulter, Indianapolis, IN, USA), the plates were incubated at room temperature for 2.5 h, and fluorescence intensity was measured by an Envision plate reader (PerkinElmer, Shelton, CT). For cell viability readout that measures cytotoxicity, 3 ul/well of CellTiter-Glo reagent was added into the assay plates using a FRD. After 30 min incubation at room temperature, the luminescence intensity in the plates was measured using a ViewLux (PerkinElmer) plate reader.
On the % scale 0 is the no-effect control and ±100 the full control effect; potency means the concentration at half of the fitted maximal effect.

Structure (SMILES) | activity change, negative = cytotoxicity | Potency
O=[N+]([O-])c1ccccc1Nc1ccccc1 | 7.22% (inactive) | 
O=C(OCC(COC(=O)c1ccccc1)(COC(=O)c1ccccc1)COC(=O)c1ccccc1)c1ccccc1 | 8.46% (inactive) | 
O=c1[nH]sc2ccccc12 |  | 54.9 µM (active)
CCCCCCCCCCCCCCCS(=O)(=O)Oc1ccccc1 | 2% (inactive) | 
CCCCCCOC(=O)c1ccc(O)cc1 | -3.89% (inactive) | 
CC/C(=C(\c1ccc(O)cc1)c1ccc(OCCN(C)C)cc1)c1ccccc1 |  | 27.6 µM (active)
O=C1c2c(O)ccc(Nc3ccc(CCO)cc3)c2C(=O)c2c([N+](=O)[O-])ccc(O)c21 | -0.274% (inactive) | 
O=S1(=O)CC(Cl)(Cl)C(Cl)(Cl)C1 |  | 1.95 µM (active)
Oc1ccc(N=Nc2ccccc2)cc1 | -2.06% [at 81.1 µM] (inactive) | 
O=C1C=CC(=O)N1 |  | 20 µM (active)
CN1CCN(CCC(=O)N2c3ccccc3Sc3ccc(C(F)(F)F)cc32)CC1 | 2.97% (inactive) | 
CC(C)(C)CC(C)(C)c1ccc(O)c(Cc2ccc(Cl)cc2Cl)c1 |  | 23.7 µM (active)
CCN1/C(=C/C=C/c2sc3ccccc3[n+]2CC)Sc2ccccc21 |  | 13 µM (active)
Oc1ccc2cc(SSc3ccc4cc(O)ccc4c3)ccc2c1 |  | inactive
Nc1nc2ccccc2n1Cc1ccc(F)cc1 | -3.69% (inactive) | 
CCN(CCC#N)c1ccc(N=Nc2c(Cl)cc([N+](=O)[O-])cc2Cl)cc1 | -3.2% (inactive) | 
COC(=O)C1=C(C)NC(C)=C(C(=O)OCCc2ccc(N3CCN(C(c4ccccc4)c4ccccc4)CC3)cc2)C1c1cccc([N+](=O)[O-])c1 (stereo not given) | -5.46% (inactive) | 
NC(=O)N1C(=O)C(C(=O)c2cc(Cl)cs2)c2cc(F)c(Cl)cc21 (stereo not given) | -16.1% (inactive) | 
Cc1cc(=O)oc2cc(N(C)C)ccc12 | 3.12% (inactive) | 
Clc1ccc2n[nH]nc2c1 | 0.256% (inactive) | 

Structure (SMILES) | activity change, negative = cytotoxicity | Potency
[Cl][Bi]([Cl])([c]1ccccc1)([c]1ccccc1)[c]1ccccc1 |  | 48.7 µM (active)
Nc1cc(C(F)(F)F)ccc1S | -2.7% (inactive) | 
CN(C)[C@@H]1C(=O)C(C(N)=O)=C(O)[C@@]2(O)C(=O)C3=C(O)c4c(O)cccc4C[C@H]3C[C@@H]12 | -10.9% (inactive) | 
O=C(Oc1ccccc1)c1ccccc1C(=O)Oc1ccccc1 | -1.13% (inactive) | 
O=C(O)c1c(Cl)cccc1Cl | -9.67% (inactive) | 
CC(C)C(C)(C)C(C)(C)C(C)(C)S | 22.6% [at 81.1 µM] (inactive) | 
Cc1ccc2oc(CN(Cc3ccccc3)C(=O)Nc3c(F)cc(F)cc3F)c(-c3ccc(Cl)cc3)c2c1 | -1.37% (inactive) | 
O=CC=C(c1ccccc1)c1ccccc1 | -16.7% [at 81.1 µM] (inactive) | 
NNc1nc(-c2ccccc2)cs1 | -19.3% [at 81.1 µM] (inactive) | 
CC1=NC(C)OC1C (stereo not given) | -0.226% (inactive) | 
COc1cccc(N)c1 | 1.48% [at 81.1 µM] (inactive) | 
Oc1cc2ccccc2c2ccccc12 |  | 9.77 µM (active)
CCCC(=O)OC[C@@H](OC(=O)CCC)[C@@H](OC(=O)CCC)[C@H](Cn1c2nc(=O)[nH]c(=O)c-2nc2cc(C)c(C)cc21)OC(=O)CCC | -5.77% (inactive) | 
CCCCN1C(=O)[C@@H]([C@H](O)C2CCCCC2)NC(=O)C12CCN(Cc1ccc(Oc3ccc(C(=O)O)cc3)cc1)CC2 | -0.886% (inactive) | 
CSc1ccc(/C=C2/C(C)=C(CC(=O)O)c3cc(F)ccc32)cc1 | -10.8% (inactive) | 
CCCCCCCC[N+](CCCCCCCC)(CCCCCCCC)CCCCCCCC |  | 4.89 µM (active)
O=C(O)c1ccc(Cl)c(Cl)c1 | -6.09% (inactive) | 
CCCCCCCC[P+](CCCCCCCC)(CCCCCCCC)CCCCCCCC |  | 5.46 µM (active)
CCCCCCCCCCCCCCCC(=O)OC[C@H](O)[C@H]1OC(=O)C(O)=C1O |  | 49 µM (active)
CSc1ccc(C(=O)c2[nH]c(=O)[nH]c2C)cc1 | -6.86% (inactive) | 
